Screening data: PubChem, National Center for Advancing Translational Sciences (NCATS)
Rows were chosen to be rich in hits. Some 1.6% of all compounds tested hit in one or more screens of this group.
p53ts 32C tox: kills p53ts cells at the permissive temperature. H1299-p53A138V at 32C, ATP luminescence viability, 24 h. Potency, µM (doses to about 46.1 µM), for the others: at the top dose activity change, negative = cytotoxicity, most hits filed as cytotoxic. hit rate 0.93% among 130,000;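 note: 0% = DMSO and -100% = full killing by reference compound; nearly all actives have a fitted effect of over 55% in size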
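ATP-content luminescence (ATPlite) read-out after 24 h compound exposure at 32C in H1299-p53A138V cells (600/well). Tested up to 46 uM. Normalized to DMSO (0%) and 100 uM tamoxifen (100% killing); Hill-fit AC50.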
IkB sig inh: suppresses IkB signaling in ABC-DLBCL reporter cells. ABC-DLBCL IkBa-CBG/CBR dual luciferase ratio, 4 h; response scale: scaled: untreated 0%, proteasome inhibitor 100%. Potency, µM (series often up to 57.1 µM), for inactives: at the top dose IkBa stabilization activation. hit rate 0.04% among 110,000; active = well fitted curve in the direction sought with a large enough effect in the signal ratio, not every such curve was filed as active; inconclusive = small, poorly fitted or top-dose-only effect, or a change in a side signal; the % refers to the signal ratio;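 note: the direction sought is a rising ratio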
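Luminescence ratio of IκBα-fused green versus native red beetle luciferase in OCI-Ly3 cells, 4 h post-doxycycline with compound; red signal alone, scaled from basal (0%) to zero light (-100%), flagged nonspecific or cytotoxic effects.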
p53ts 39C tox: kills p53ts cells at the nonpermissive temperature. H1299-p53A138V viability at 39C, ATP luminescence, 24 h. hit rate 1.5% among 130,000. Potency, µM (doses to about 46.1 µM), for inactives: at the top dose activity change, negative = cell killing, hits mostly cytotoxic; note: % is set by controls: 0 for no effect and ±100 for the full control effect; nearly all actives have a fitted effect of over 55% in size
Peg3 imprint: inducers of genomic imprint erasure in mouse ES cells. mouse ES Peg3-LacZ reporter, beta-gal luminescence, 40 h. Potency, µM (titrated, usually from 60.7 µM), for the others: top-dose activity change, positive = activation, actives largely listed as activators. hit rate 0.02% among 110,000
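Gelatin-coated wells received 300 freshly trypsinized female ES cells with a Peg3LacZ-Neo reporter on the maternal allele, then incubated 40 hours at 37C. BetaGlo was added for 5 minutes at room temperature before a single luminescence read.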
* marks the source's active call; other numbers are inactive results; ? = inconclusive; nt = no result given; ! = not confirmed by another sample; [ ] = dose if it differs, or a comment. Unless noted, calls come from the whole dose curve; as a rule, active = well fitted curve in the direction sought with a large enough effect; inconclusive = small, poorly fitted or top-dose-only effect, or another doubt; inactive = no such curve, though single readings can be large; an effect the other way counts as inactive or inconclusive. Potency is the fitted concentration of half-maximal effect.

SMILES | p53ts 32C tox | IkB sig inh | p53ts 39C tox | Peg3 imprint
CC(C)(C)c1ccc(-c2nc(SCCCOc3ccccc3)n3[nH]c(=O)cc3n2)cc1 | 7% | ? | 20µM* | -4%[10.9 µM]
O=C(O)CCn1nnc(-c2cccs2)n1 | 2% | -5% | 3% | 0%
Cc1cc(Nc2cccc(F)c2)nc(-c2ccccc2O)n1 | ? | ? | 16µM* | -23%
CNc1ccc(-c2nc(-c3ccccn3)no2)cc1[N+](=O)[O-] | -2% | ? | -11% | -6%[10.9 µM]
CCOC(=O)c1ccc(OCC(=O)c2ccc(O)cc2O)cc1 | 13µM* | 0% | 13µM* | -58%
CCc1ccc(NC(=O)C(=O)NCC(c2ccc3c(c2)OCO3)N2CCOCC2)cc1 (stereo not drawn) | 0% | -1% | -2% | 5%[10.9 µM]
Cc1ccc(/C=C(\C#N)c2nc(-c3ccc(-c4ccccc4)cc3)cs2)cc1 | 0% | ? | 9% | 3%[10.9 µM]
Clc1ccc2c(c1)C1OCCC1C(c1ccco1)N2 (stereo not drawn) | 7.9µM* | ? | 10µM* | nt
COC(=O)c1c(SCC(=O)Nc2cc(OC)cc(OC)c2)[nH]c2ccc(C)cc2c1=O | -6% | ? | 5µM* | -5%[10.9 µM]
O=C(NCCN1CCOCC1)c1ccc(Cc2nc3ccccc3[nH]2)cc1 | -7% | nt | 2% | nt
O=C(Nc1ccc(-c2noc(CCc3ccccc3)n2)cc1)c1ccco1 | ? | ? | 10µM* | -61%
COc1ccc2c(c1OC)C(=O)N1c3ccccc3COC21 (stereo not drawn) | 13µM* | 2% | 16µM* | -47%
Cc1cc(N2CCN(C)CC2)nc2ccc(NC(=O)Nc3ccc(F)cc3)cc12 | -13% | ? | ? | -10%[10.9 µM]
CCCCCCCCCCCCC/C=C\[C@@H](O)[C@H](CO)NC(C)=O | 25% | 0% | 32µM* | 1%
COc1cccc(C(=O)Nc2ccccc2C(=O)OCc2cc(=O)n3c4c(sc3n2)CCCC4)c1 | 1% | 7% | 21% | -14%[10.9 µM]
Cc1ccc(C(C)C)c(OCC(=O)Nc2cc(-c3nc4ccccc4[nH]3)ccc2C)c1 | ? | ? | 10µM* | -10%[10.9 µM]
CCCN(CCc1ccccc1)[C@H]1CCc2c(O)cccc2C1 | -16% | -10% | 6% | nt
CCOc1ccc(CNC(=O)CCCn2c(=O)c3cccn3c3ccccc32)cc1 | 7% | -1% | -27% | -15%[10.9 µM]
CSc1ccc2c(c1)N(CC[C@H]1CCCCN1C)c1ccccc1S2 | nt | 0%[25.6 µM] | 13µM*! | -16%[16.8 µM]
COC(=O)c1ccccc1NC(=O)c1nc(S(=O)(=O)Cc2ccccc2F)ncc1Cl | 4% | 12% | 16% | 13%[10.9 µM]
CN(C)CCCN1c2ccccc2Sc2ccc(Cl)cc21 | ? | 3%[25.6 µM] | 10µM*! | -13%
CC(=O)c1ccc(NC(=O)c2cc(-c3ccc4c(c3)OCO4)on2)cc1 | 8% | 4% | 20% | 7%[10.9 µM]
Cc1ccc(C(C)C)c(OCC(=O)Nc2cccc(-c3nc4ncccc4o3)c2)c1 | ? | ? | 16µM* | -8%[10.9 µM]
CN(C)CCN(C)C(=O)c1ccc(-n2c(=O)c(=O)[nH]c3ccccc32)cc1 | -2% | nt | 3% | nt
CN(C)c1ccc(N/C=C/C(=O)c2ccccc2)cc1 | 5µM* | ? | 13µM* | -35%
SMILES | p53ts 32C tox | IkB sig inh | p53ts 39C tox | Peg3 imprint
CCc1ccc(OCc2nc(-c3ccccn3)no2)c(Br)c1 | 16µM* | 9% | 10µM* | -77%
COc1ccc(NC(=O)c2ccc3c(c2)OCO3)cc1Cl | 5µM* | 1% | 13µM* | -78%
OCCN1CCN(CCCN2c3ccccc3Sc3ccc(Cl)cc32)CC1 | 16µM*! | 4%[25.6 µM] | 10µM*! | -21%
COc1ccc2[nH]c(=O)c(CN(C3CCCCC3)C(c3nnnn3Cc3ccco3)C(C)C)cc2c1 (stereo not drawn) | 20% | 7.9µM* | ? | nt
O=S(=O)(Nc1cccnc1)c1cccc2cccnc12 | 5% | -1% | 4% | -13%
CCc1ccccc1NC(=O)CN(C)C(=O)Cn1ncc(Cl)c(Cl)c1=O | 3.5µM* | nt | 3.2µM* | nt
Cc1ccccc1OCc1ccc(-c2nc(C#N)c(NCc3cccnc3)o2)o1 | 13% | -1% | -3% | -14%[10.9 µM]
O=C1c2ccccc2NC(c2ccc3c(c2)OCO3)N1O (stereo not drawn) | ? | -2% | -27% | -42%
Cc1ccc(C)c(Cn2c3ccccc3c3cnn(CC(=O)NC(C)CCc4ccccc4)c(=O)c32)c1 (stereo not drawn) | -27% | 2% | 5µM* | 11%[10.9 µM]
COc1cc(Cl)c(NS(=O)(=O)c2ccc(-c3cnc(C4CC4)o3)cc2)c(OC)c1 | 9% | 16% | -24% | -24%[10.9 µM]
COC(=O)c1ccc(C2C=C(c3ccc(Cl)cc3)Nc3nc4ccccc4n32)cc1 (stereo not drawn) | 8.9µM* | ? | 11µM* | -20%[10.9 µM]
CCCCN(c1ccccc1)c1ncnc2c1cnn2-c1ccc(Cl)cc1 | -14% | -3% | -22% | -12%[10.9 µM]
OCc1ccccc1OCCOc1ccc(Cl)c2cccnc12 | -26% | 2% | -22% | -13%
Cc1ccc(/C=C/c2nc3ccccc3n2S(=O)(=O)c2cccc(Cl)c2)cc1 | 3.2µM* | ? | 3.2µM* | -84%[10.9 µM]
C=Cc1ccc(Cn2c(C(=O)O)c(CNCc3cc(OC)ccc3OC)c3ccc(C)cc32)cc1 | ? | ? | 13µM* | 18%[10.9 µM]
O=C1NCCCC2c3cc(O)c4ccccc4c3OC12N1CCCCC1 (stereo not drawn) | 6.3µM* | ? | 7.9µM* | -39%
O=C(Nc1ccc(CN2CCOCC2)cc1)c1cc2ccccc2o1 | 10µM* | ? | 10µM* | -3%
O=C(Nc1nc2c(F)cccc2s1)c1ccc2c(c1)OCCO2 | 10µM* | ? | 5µM* | -30%[10.9 µM]
CCOC(=O)N1CCN(C(=O)c2cc(-c3ccc(OCC)cc3)nc3ccccc23)CC1 | 5µM* | 0% | 10µM* | -17%
O=C(Nc1ccc(S(=O)(=O)Nc2ccccc2)cc1)C1COc2ccccc2O1 (stereo not drawn) | ? | nt | 22µM* | nt
CCOc1ccc(-c2cc(CCCC(=O)NCc3cccnc3)no2)cc1 | 16µM* | ? | ? | -17%
O=c1cnc2cnc(Nc3ccccc3)nc2n1Cc1cccs1 | -5% | ? | -29% | ?
COc1cccc(NC(=O)N(Cc2cn(C)c3ccccc23)C2CCCCC2)c1 | -25% | ? | ? | -11%[10.9 µM]
CN(C)c1ccc(/C=C/c2noc(-c3ccccc3O)n2)cc1 | -21% | ? | -3% | -80%[10.9 µM]
Fc1ccc(-c2nc3n(n2)Cc2ccccc2-3)cc1 | 16µM* | 12% | ? | -94%
SMILES | p53ts 32C tox | IkB sig inh | p53ts 39C tox | Peg3 imprint
Cc1cc(=O)[nH]c(/N=C(\N)Nc2ccc(Cl)cc2)n1 | -1%[9.22 µM] | 0%[11.4 µM] | 5%[9.22 µM] | -14%[10.9 µM]
Cc1ccc(NC(=O)Cn2c(=O)n(-c3ccccc3)c(=O)c3ccc(C(=O)NCc4ccc5c(c4)OCO5)cc32)c(C)c1 | ? | 8% | 7.9µM* | -9%[10.9 µM]
CCCCN(CC)S(=O)(=O)c1ccc(C(=O)Nc2nnc(-c3cccs3)o2)cc1 | ? | ? | 13µM* | -33%
CCn1cc2nc(SCc3ccccc3)n(Cc3ccc(C)cc3)c(=O)c2n1 | -1% | -2% | 54% | -15%[10.9 µM]
Cc1ccc(Cc2c(C)nc3nc(SCC(=O)NC4CCC(C)CC4)nn3c2C)cc1 (stereo not drawn) | 23% | 3% | 20µM* | 13%[10.9 µM]
COc1ccccc1CCNC(=O)C(=O)NCC(c1cccnc1)N1CCN(c2ccccc2)CC1 (stereo not drawn) | 3% | 0% | 5% | -8%[10.9 µM]
O=C(O)c1ccccc1NS(=O)(=O)c1ccc(Cl)c(Cl)c1 | 19% | nt | 13% | nt
